Source: PubChem BioAssay
Values without a mark were called inactive. Activity calls are given as the source filed them. Rule as the data show it, unless noted: active = inhibition above about 30%; inactive = the rest.

Assays:
[1] = biological target: Nuclear receptor coactivator 3 (Homo sapiens) (UniProt Q9Y6Q9); assay: SRC3 coactivator transcriptional activity inhibitors, confirmation, cell-based, luminescence, quadruplicate (AID 588792;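 active = mean inhibition over 43.08%, the solvent-only control mean plus 3 SD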;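 also: 0% = DMSO treated cells and 100% = gossypol at 36 µM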); conditions: HEK293 GAL4-SRC3 luciferase reporter, at 3.6 µM, hits give high values
Nuclear receptor coactivator 3 (Homo sapiens), sequence (Q9Y6Q9 whole entry, looked up, the tested form may be a part): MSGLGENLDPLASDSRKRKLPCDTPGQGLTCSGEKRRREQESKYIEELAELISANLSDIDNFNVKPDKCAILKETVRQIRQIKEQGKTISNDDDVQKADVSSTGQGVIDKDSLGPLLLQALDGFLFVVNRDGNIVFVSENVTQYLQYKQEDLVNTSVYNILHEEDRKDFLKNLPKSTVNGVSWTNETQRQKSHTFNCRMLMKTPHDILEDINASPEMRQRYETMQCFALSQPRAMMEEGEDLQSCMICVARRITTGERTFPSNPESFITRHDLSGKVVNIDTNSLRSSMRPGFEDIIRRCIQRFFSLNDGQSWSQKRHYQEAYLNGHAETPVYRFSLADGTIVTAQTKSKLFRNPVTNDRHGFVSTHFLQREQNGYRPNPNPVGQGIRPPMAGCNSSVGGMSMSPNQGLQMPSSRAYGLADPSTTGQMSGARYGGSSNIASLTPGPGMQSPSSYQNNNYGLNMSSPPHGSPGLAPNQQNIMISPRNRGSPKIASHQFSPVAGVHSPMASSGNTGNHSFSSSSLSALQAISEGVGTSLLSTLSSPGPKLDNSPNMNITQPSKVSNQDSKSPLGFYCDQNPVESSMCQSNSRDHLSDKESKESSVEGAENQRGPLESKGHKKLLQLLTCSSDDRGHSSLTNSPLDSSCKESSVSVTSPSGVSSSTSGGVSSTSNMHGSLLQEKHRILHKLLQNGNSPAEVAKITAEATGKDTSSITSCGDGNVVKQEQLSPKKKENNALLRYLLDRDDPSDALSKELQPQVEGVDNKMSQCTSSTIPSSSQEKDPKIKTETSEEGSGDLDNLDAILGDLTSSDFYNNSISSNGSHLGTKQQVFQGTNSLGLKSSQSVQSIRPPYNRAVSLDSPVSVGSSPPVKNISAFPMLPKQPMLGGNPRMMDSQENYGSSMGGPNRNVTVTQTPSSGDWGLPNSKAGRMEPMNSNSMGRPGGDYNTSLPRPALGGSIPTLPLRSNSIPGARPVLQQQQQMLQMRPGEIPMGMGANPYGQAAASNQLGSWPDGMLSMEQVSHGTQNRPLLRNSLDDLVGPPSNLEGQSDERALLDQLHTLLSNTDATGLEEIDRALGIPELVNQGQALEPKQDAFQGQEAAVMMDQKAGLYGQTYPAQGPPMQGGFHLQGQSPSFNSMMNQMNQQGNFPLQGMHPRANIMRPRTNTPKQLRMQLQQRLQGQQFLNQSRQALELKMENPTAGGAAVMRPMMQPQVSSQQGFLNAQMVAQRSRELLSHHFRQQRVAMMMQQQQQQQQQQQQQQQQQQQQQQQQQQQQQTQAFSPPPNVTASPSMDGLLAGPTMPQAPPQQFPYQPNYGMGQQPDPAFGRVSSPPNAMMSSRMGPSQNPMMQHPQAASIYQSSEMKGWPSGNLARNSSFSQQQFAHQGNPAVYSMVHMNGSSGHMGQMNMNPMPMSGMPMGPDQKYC

[2] = test system: transactivating tegument protein VP16 (Human herpesvirus 1), Gal4-VP16 luciferase reporter; assay: VP16 transactivation inhibitors, counter-screen for SRC3 inhibitor project, cell-based, luminescence, high throughput (AID 588794); conditions: mammalian cells, VP16-driven luciferase reporter luminescence; at 3.6 µM; hits give high values

SMILES | inhibition [1] [%] | inhibition [2]
CN1C(=O)C2(C(C#N)=C(N)N(c3cc(Cl)cc(Cl)c3)C3=C2C(=O)CCC3)c2ccccc21 (centres undefined) | 30.9 | 27.9%
CC[N+](CC)(CC)CCOc1ccc(/C=C/c2ccccc2)cc1 | 3.27 | 5.91%
CCN1C/C(=C\c2cccc([N+](=O)[O-])c2)C(=O)/C(=C/c2cccc([N+](=O)[O-])c2)C1 | -110 | 80.6% (active)
CC1CCC(C(C)C)C(OC(=O)Cn2c(-c3ccc(Br)cc3)[n+](C)c3ccccc32)C1 (centres undefined) | 3.76 | 35.8% (active)
C/C(N)=C(/C#N)C(=O)COC(=O)c1ccc(C#N)cc1 | -7.91 | -0.63%
CCCCC(=O)NC(c1ccco1)c1cc(Cl)c2cccnc2c1O (centres undefined) | 16.4 | 10.6%
Cc1ccc(S(=O)(=O)CCC(=O)N2CCN(c3ccc(Cl)cc3)CC2)cc1 | -1.83 | 2.47%
CC(C)CN=C(NS(=O)(=O)c1ccccc1)C(Cl)(Cl)Cl | 24.3 | 16.1%
CCC(=O)NC(c1cccs1)c1cc(Cl)c2cccnc2c1O (centres undefined) | 20.9 | 25.6%
CC/C(C)=N/Nc1cccc([N+](=O)[O-])c1 | 2.68 | 18%
O=C(N/N=C/c1cc(Br)ccc1OC(=O)c1ccc(Br)cc1)c1ccncc1 | 20.5 | 28%
NC(=O)CC(NC(=O)c1cccc(Br)c1)c1ccc(NC2CCN(Cc3ccccc3)CC2)c([N+](=O)[O-])c1 (centres undefined) | -3.11 | -4.06%
